Pf growth 48h: P. falciparum growth inhibition at 48 hours (one generation) | P. falciparum luciferase growth in erythrocytes, 48 h | Potency, µM (doses to about 28.7 µM), inactives show at the highest dose activity change, negative = inhibition, hits mostly inhibitors | 310,000 compounds, 5.9% hits | AID 504832; also: potency is read from the fitted curve at half-maximal effect; % is scaled to controls: 0 for no effect and ±100 for the full control effect
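Read-out is firefly luciferase luminescence from an integrated reporter in P. falciparum, so falling signal marks reduced parasite growth. Infected erythrocytes were at 2% hematocrit and 0.1% parasitemia (final) in Albumax-supplemented RPMI 1640.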
HCV inhibitor: inhibitors of hepatitis C virus infection; Potency, µM (doses to about 41.8 µM), inactives show at the highest dose activity change, negative = inhibition, actives largely listed as inhibitors; 340,000 compounds, 3.4% hits; Huh7.5.1 HCVcc-Cre infection, luciferase reporter, 44 h; AID 651820; also: potency is read from the fitted curve at half-maximal effect; % is scaled to controls: 0 for no effect and ±100 for the full control effect
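Antiviral activity was scored by luciferase reporter output from cells infected with HCVcc-Cre (~0.5 moi) in presence of compound, 44 h infection period, cells seeded 1,000/well 4 h prior.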
Shiga inhibitor: blocks Shiga toxin action in Vero cells; AID 2315; Vero cells, Shiga toxin protein synthesis inhibition reporter; 290,000 compounds, 9.2% hits; inhibition, % at 38.7 µM; in the data active = inhibition mostly above about 28%, no sharp cut-off; inactive = mostly below about 43%; also: 0% is about no effect
CHX counter: counter-screen for Shiga toxin inhibitors: cycloheximide protein synthesis inhibition; max response, %; 300,000 compounds, 12% hits; cell reporter, cycloheximide protein synthesis inhibition counterscreen; AID 2314; in the data active = max response mostly above about 13%, no sharp cut-off; inactive = mostly below about 14%; also: read at 38.3 µM for the half of the compounds with a filed dose; 0% is about no effect
Pf growth 96h: inhibits malaria parasite growth, 96 h | P. falciparum luciferase reporter growth, 96 h | Potency, µM (series often up to 28.7 µM), inactives show at the top dose activity change, negative = inhibition, actives largely listed as inhibitors | 320,000 compounds, 6.9% hits; also: potency is read from the fitted curve at half-maximal effect; % is scaled to controls: 0 for no effect and ±100 for the full control effect
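Plates of compound plus infected erythrocytes (2% hematocrit, 0.05% parasitemia final) incubate 96 hours, 37 C, 5% CO2. Detection reagent added; reduced luminescence from the parasites' luciferase reporter flags inhibition.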
AMA1-RON2 inh: inhibitors of Plasmodium falciparum AMA1-RON2 interaction; 360,000 compounds, 0.2% hits; AlphaScreen AMA1-biotinylated RON2 peptide binding; Potency, µM (highest dose often 58.2 µM), inactives show at the highest dose activity change, negative = inhibition, most hits filed as inhibitors;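 also: potency is read from the fitted curve at half-maximal effect; 0% = vehicle wells and -100% = peptide control; nearly all actives have a fitted effect of over 45% in size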
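AMA1 (3D7) with his tag at 25 nM final met compounds first, then biotinylated RON2 peptide at 25 nM; detection used donor plus acceptor beads, 10 µg/mL apiece, read by AlphaScreen after 30 min at room temperature.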
* marks the source's active call; other numbers are inactive results; i = inactive; ? = inconclusive; nt = no result given; [ ] = remark or other dose. Only some compounds are listed: those with a hit (about 21% of all), similar ones and a draw of the others. Unless noted, calls follow the shape of the dose curve; as a rule, active = well fitted curve in the direction sought with a large enough effect; inconclusive = small, poorly fitted or top-dose-only effect, or another doubt; inactive = no such curve, though single readings can be large; an effect the other way counts as inactive or inconclusive.

SMILES	Pf growth 48h	HCV inhibitor	Shiga inhibitor	CHX counter	Pf growth 96h	AMA1-RON2 inh
O=C(NCC1CCCO1)c1cc(-c2ccc(Cl)cc2Cl)on1 (configuration not stated)	124%	-1%	75*	52*	226%	11%
COc1ccc(C2CC(c3ccc(OC)c(OC)c3)=NN2S(C)(=O)=O)cc1 (configuration not stated)	173%	?	88*	63*	223%	-11%
COC(=O)c1ccc(COc2ccc(C)cc2[N+](=O)[O-])o1	69%	-6%	77*	48*	78%	-5%
Cc1ccc(C)c(NC(=S)NCC(c2ccccc2)N(C)C)c1 (configuration not stated)	?	1%	-4	-3	?	3%
CC(NC(=O)COc1ccccc1)C1COc2ccccc2O1 (configuration not stated)	nt	-9%	nt	nt	nt	2%
FC(F)(F)c1ccc(C2[C@H]3CN(Cc4cccnc4)[C@H](c4ccccc4)C34CC2(c2cccnc2)C4)cc1 (some centres not stated)	1.9µM*	?	-3	-3	1.5µM*	-10%
COc1ccc(CNS(=O)(=O)c2c(C(=O)N3CCCCCC3)c(C)n(C)c2C)cc1	-15%	26%	-3	-3	3.3µM*	-3%
O=C(CN1CCNCC1)Nc1ccc(Oc2ccccc2)cc1	-25%	7.9µM*	12	8	21%	-5%
Cn1c(=O)c2c(nc(CN3CCC(C(N)=O)CC3)n2Cc2c(F)cccc2Cl)n(C)c1=O	?	-15%	-5	-3	10µM*	-17%
Cc1cc(C)c2[nH]c(C(=O)Nc3ccc(F)cc3Br)cc2c1	-20%	4%	67*	34*	-11%	-1%
O=C(Nc1ccc(S(=O)(=O)Nc2nccs2)cc1)c1cnc(Cl)c(Cl)c1	?	5%	0	10	?	-6%
CCOC(=O)c1ccc2nc3c(cc2c1)CCS3	71%	-13%	71*	48*	-12%	40%
CN(CC(=O)Nc1ccccc1Br)C(=O)c1ccc(COc2ccccc2)cc1	2%	?	11	19*	3%	-18%
Cc1nnc(N2C(=O)C(O)=C(C(=O)c3ccco3)C2c2ccc(C(C)C)cc2)s1 (configuration not stated)	27%	16%	64*	40*	?	10%
Cc1ccc(-n2c(C)cc(C(=O)OCC(=O)N(CC(C)C)C3CCS(=O)(=O)C3)c2C)cc1 (configuration not stated)	-91%	2%	10	2	58%	-12%
O=C(NCC1CCN(c2ccc(S(=O)(=O)N3CCOCC3)cc2)CC1)c1cccc(Cl)c1	nt	?	-12	-3	12µM*	-4%
CCOc1ccc(N(CC(=O)NC2CCCCC2)C(=O)CCCC(=O)Nc2ccccn2)cc1	-7%	-2%	-6	1	?	26%
Cc1cc(NC(=O)c2ccc(-c3ccccc3F)o2)no1	85%	-14%	186*	79*	48%	-9%
COc1ccc(NC(C)=[N+](C)CCNS(=O)(=O)c2ccc(Cl)cc2)cc1Cl	?	-16%	21	16*	?	-17%
O=[N+]([O-])c1ccc(C(O)CN2CCOCC2)cc1 (configuration not stated)	1%	8%	-2	0	48%	19%
CCN(CC)c1ccc(/C=C(\C#N)C(N)=O)cc1	98%	4%	71	29*	1%	2%
C/C=C/c1ccc(OCCCCOc2ccccc2C(C)=O)c(OC)c1	?	6%	12	-6	?	7%
CCCCOc1ccc(C(=O)NCC(=O)N2CC(C)CC(C)C2)cc1 (configuration not stated)	?	-17%	nt	nt	?	59%
COc1ccc(C(=O)N2CCCCC2c2cc(C(=O)NCc3ccccc3)no2)cc1 (configuration not stated)	nt	nt	nt	nt	nt	0%
O=C(NCC(c1cccs1)N1CCOCC1)C1CCN(S(=O)(=O)c2cc(Cl)ccc2Cl)CC1 (configuration not stated)	nt	-12%	nt	nt	nt	11%[11.6 µM]
SMILES	Pf growth 48h	HCV inhibitor	Shiga inhibitor	CHX counter	Pf growth 96h	AMA1-RON2 inh
Cc1ccc(C)c(NC(=S)N2CCC(NC(=O)c3ccccc3)CC2)c1	5%	-3%	3	-6	30%	7%
O=C(CSc1nnc2ccccn12)NCc1ccc2c(c1)OCO2	15%	13%	10	8	282%	1%
CN1/C(=C\C=N\NC(=O)c2cccnc2)C(C)(C)c2ccccc21	0.59µM*	3%	39	7	?	103%
Cc1nc([N+](=O)[O-])c(SCC(N)=O)n1Cc1ccccc1	-5%	14%	-12	2	28%	-1%
O=C(N/N=C\c1cccnc1)c1ccccc1O	3%	11%	33*	23*	-2%	6%
CCOC(=O)c1cnc(SCc2cccc3ccccc23)nc1N	nt	?	-10	4	4.7µM*	16%
Cc1ccccc1NC(=O)CN1CCN(C(=O)c2ccco2)CC1	?	16%	-10	1	1%	-11%
Cc1c(NC(=O)C(C)OC(=O)/C=C/c2ccc(OC(F)F)cc2)c(=O)n(-c2ccccc2)n1C (configuration not stated)	21%	-2%	nt	nt	3%	4%
CCCCN=Cc1c(C)[nH]n(-c2ccccc2)c1=S	29%	-4%	34	25*	50%	30%
S=c1[nH]nc(-c2ccco2)n1/N=C/C(Cl)=C/c1ccccc1	5.2µM*	16%	73*	53*	65%	49%
CC1=C(C#N)C(/C=N/OCc2ccc(F)cc2Cl)CC(=O)N1 (configuration not stated)	i	2%	16	10	-17%	-2%
Clc1ccccc1-c1nnc(-c2cccnc2)o1	58%	9%	58	25*	61%	-23%
O=C(NCCc1cccc(Cl)c1)c1ccc(OC2CCN(Cc3ccccn3)CC2)cc1	1%	?	53*	51*	?	24%
O=C(NC(=S)Nc1ccccc1N1CCOCC1)c1ccc(-c2ccccc2F)o1	6%	-4%	1	-3	15µM*	2%
COc1ccc([C@@H]2CC=C(C(=O)O)[C@H](c3ccc(Cl)cc3)N2S(=O)(=O)c2ccc(C)cc2)cc1OC	?	6%	nt	nt	13µM*	2%
CCC(=NC1CCN(Cc2ccccc2)CC1)c1c(O)[nH]c(=O)[nH]c1=O	?	8%	-27	6	5.2µM*	-8%
COc1cc(SC)ccc1C(=O)N1CC(C)OC(C)C1 (configuration not stated)	1.7µM*	4%	12	-1	-3%	3%
CCCNC(=O)OC[C@H]1O[C@H](CCO/N=C/C[C@@H]2C=C[C@H](OC(C)=O)[C@@H](COC(C)=O)O2)C=C[C@@H]1Oc1ccc(OC)cc1	?	-2%[8.37 µM]	19	-2	?	nt
Cn1c(=O)c2c(nc(CN3CCC(C(N)=O)CC3)n2Cc2c(Cl)cccc2Cl)n(C)c1=O	12µM*	-14%	-5	4	nt	5%
O=C(N/N=C/c1cccnc1)c1ccc(Cl)c(Cl)c1	nt	5%	nt	nt	nt	-8%
CC(C)(C)c1ccc(Cn2nc(CC(=O)O)c3ccccc3c2=O)cc1	-18%	17%	-16	-4	-15%	-9%
O=C(NCc1ccccc1Cl)C1CCN(C(=O)c2ccco2)CC1	6%	19%	-11	2	?	-8%

From PubChem BioAssay
